Laboratory results taken from the supplement of paper PMC11732987, “Enantioselective OTUD7B fragment discovery through chemoproteomics screening and high-throughput optimisation” (Communications Chemistry, 2025).

Experiments:
Assay in all cases: log2 ratio of Biotin-Ahx-Ub-VS probe labelling (fragment/DMSO); higher = less target engagement (more negative = stronger competition), active = hit call of the paper (q ≤ 0.05, log2 ratio ≤ -1)
Conditions in all cases: compound concentration: 200 uM; treatment time: 3 h
USP9X = USP9X (UniProt Q93008)
How it was run: (§1)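 HEK293T lysate (495 µg per sample, in Tris/CHAPS/IGEPAL buffer with protease inhibitors) was exposed in triplicate for 3 h to fragment at 200 µM or to vehicle, then to Biotin-Ahx-Ub-VS at 0.5 µM final for 1 h. Labelled DUBs were enriched on NeutrAvidin, digested with LysC and trypsin, and analysed by diaPASEF LC-MS/MS. Spectronaut label-free quantities were normalised to the global median, and values are average log2 ratios of fragment over vehicle from an unpaired t-test. Only proteins with ≥2 unique peptides were used.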

UniProt O00487 = target: UniProt O00487
UniProt O00487, sequence (O00487 whole entry): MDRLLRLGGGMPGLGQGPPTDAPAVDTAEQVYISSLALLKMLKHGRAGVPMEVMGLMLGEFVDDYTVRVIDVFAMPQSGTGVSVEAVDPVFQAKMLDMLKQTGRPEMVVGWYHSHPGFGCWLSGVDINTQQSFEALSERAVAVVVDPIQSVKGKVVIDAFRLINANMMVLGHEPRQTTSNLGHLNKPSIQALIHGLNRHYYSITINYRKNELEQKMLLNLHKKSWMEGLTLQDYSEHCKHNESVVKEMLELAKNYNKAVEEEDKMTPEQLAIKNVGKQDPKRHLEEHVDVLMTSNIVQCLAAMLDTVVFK
How it was run: as §1

UniProt O00507 = target: UniProt O00507
UniProt O00507, sequence (O00507 whole entry): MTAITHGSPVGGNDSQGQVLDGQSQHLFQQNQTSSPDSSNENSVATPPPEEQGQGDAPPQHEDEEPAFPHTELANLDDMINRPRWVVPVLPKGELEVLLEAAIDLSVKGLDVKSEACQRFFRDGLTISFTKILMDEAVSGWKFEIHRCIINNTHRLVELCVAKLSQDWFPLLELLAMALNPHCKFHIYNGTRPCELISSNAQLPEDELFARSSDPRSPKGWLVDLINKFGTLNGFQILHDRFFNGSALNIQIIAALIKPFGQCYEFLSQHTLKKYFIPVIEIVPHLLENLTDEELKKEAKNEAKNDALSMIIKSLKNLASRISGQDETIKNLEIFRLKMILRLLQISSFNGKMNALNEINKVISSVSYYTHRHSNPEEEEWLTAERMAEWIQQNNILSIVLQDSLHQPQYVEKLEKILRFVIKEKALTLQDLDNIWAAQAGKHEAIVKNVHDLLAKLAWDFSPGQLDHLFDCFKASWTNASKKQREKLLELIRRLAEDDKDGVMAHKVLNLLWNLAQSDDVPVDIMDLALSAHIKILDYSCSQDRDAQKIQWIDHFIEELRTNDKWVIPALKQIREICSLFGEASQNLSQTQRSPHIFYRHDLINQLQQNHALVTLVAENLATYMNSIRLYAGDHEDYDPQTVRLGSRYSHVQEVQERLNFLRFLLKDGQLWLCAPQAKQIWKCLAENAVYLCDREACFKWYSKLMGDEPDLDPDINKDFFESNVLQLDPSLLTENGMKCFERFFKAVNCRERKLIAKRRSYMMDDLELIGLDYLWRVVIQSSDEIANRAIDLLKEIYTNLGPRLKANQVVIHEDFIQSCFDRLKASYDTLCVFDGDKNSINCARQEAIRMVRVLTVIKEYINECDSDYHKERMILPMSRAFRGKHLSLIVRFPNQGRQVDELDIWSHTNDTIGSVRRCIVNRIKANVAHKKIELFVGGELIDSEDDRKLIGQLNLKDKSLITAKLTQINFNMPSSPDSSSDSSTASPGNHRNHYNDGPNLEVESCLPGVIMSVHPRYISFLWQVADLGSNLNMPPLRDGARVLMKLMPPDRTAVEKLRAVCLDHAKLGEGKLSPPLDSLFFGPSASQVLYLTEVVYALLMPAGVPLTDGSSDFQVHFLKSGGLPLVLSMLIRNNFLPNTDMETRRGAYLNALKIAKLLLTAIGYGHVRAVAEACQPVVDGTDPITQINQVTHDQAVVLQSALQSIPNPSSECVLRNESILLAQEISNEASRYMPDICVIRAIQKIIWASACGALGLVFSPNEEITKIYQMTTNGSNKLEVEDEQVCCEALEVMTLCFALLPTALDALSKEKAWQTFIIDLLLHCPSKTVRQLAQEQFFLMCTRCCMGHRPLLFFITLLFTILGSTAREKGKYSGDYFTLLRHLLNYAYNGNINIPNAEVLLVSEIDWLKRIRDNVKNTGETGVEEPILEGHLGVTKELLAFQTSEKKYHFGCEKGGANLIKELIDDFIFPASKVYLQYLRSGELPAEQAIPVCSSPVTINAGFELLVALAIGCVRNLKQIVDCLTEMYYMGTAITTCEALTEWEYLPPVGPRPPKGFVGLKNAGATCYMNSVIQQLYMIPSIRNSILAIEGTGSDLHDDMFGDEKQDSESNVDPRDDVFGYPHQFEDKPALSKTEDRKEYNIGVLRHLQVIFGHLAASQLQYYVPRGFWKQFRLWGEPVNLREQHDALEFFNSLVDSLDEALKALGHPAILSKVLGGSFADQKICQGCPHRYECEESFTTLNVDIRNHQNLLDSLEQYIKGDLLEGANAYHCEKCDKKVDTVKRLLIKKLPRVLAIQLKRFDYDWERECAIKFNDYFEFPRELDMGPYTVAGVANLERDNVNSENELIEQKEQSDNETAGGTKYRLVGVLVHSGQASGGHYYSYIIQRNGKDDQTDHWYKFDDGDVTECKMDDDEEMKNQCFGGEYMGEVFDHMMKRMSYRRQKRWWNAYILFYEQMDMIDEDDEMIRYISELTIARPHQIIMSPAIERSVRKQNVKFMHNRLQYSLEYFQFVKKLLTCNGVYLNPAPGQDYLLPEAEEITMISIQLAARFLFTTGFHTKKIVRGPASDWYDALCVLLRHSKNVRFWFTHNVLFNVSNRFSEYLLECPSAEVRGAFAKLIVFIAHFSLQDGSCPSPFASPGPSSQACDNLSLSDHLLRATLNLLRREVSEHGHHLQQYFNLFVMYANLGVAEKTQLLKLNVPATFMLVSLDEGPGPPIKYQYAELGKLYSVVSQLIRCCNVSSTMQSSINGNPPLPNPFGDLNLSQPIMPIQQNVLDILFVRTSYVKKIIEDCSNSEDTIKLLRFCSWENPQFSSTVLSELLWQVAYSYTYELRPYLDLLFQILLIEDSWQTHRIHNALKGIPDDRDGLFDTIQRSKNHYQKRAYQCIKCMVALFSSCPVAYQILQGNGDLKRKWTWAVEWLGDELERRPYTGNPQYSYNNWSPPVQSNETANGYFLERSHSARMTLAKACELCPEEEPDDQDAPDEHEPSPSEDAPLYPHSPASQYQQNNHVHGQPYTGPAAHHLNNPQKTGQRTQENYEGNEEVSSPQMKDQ
How it was run: as §1

UniProt P51784 = target: UniProt P51784
UniProt P51784, sequence (P51784 whole entry): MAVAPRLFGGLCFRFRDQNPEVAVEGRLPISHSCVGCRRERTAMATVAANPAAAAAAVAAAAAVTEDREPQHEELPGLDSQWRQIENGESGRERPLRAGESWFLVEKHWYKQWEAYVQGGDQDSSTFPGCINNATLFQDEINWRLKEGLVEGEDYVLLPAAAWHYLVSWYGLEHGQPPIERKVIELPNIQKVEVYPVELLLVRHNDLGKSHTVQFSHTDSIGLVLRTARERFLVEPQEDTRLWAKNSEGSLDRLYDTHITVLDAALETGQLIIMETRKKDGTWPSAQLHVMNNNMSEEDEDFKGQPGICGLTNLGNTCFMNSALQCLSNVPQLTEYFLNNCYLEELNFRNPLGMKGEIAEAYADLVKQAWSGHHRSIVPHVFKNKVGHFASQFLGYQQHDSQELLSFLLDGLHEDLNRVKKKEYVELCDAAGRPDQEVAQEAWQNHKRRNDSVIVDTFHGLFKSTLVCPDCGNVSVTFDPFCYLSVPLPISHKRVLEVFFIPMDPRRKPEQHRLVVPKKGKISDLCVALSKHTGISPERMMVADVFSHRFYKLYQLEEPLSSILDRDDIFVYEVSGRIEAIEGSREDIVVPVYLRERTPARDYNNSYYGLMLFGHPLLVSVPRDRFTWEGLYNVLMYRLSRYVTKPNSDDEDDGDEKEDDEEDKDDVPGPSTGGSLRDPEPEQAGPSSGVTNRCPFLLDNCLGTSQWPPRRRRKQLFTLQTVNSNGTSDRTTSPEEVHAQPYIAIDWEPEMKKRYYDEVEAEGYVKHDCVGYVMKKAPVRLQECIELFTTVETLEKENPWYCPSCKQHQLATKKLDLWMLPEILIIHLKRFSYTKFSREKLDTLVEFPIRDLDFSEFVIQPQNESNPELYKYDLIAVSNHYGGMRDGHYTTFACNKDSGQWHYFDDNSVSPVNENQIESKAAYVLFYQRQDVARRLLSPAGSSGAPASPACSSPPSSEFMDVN
How it was run: as §1

UniProt Q5T2D3 = target: T1, UniProt Q5T2D3
T1 sequence (whole entry): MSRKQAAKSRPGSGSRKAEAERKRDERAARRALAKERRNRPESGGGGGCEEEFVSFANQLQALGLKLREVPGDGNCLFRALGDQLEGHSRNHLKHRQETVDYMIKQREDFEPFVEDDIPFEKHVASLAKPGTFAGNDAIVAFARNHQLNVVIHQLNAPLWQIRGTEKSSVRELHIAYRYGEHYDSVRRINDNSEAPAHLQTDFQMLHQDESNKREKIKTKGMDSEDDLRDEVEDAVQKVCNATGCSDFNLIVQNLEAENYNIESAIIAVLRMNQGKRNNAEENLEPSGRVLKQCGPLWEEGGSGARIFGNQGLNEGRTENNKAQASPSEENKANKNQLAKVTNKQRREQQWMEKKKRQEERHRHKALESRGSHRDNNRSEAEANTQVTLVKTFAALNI
How it was run: as §1

UniProt Q8TE49 = target: T2, UniProt Q8TE49
T2 sequence (whole entry): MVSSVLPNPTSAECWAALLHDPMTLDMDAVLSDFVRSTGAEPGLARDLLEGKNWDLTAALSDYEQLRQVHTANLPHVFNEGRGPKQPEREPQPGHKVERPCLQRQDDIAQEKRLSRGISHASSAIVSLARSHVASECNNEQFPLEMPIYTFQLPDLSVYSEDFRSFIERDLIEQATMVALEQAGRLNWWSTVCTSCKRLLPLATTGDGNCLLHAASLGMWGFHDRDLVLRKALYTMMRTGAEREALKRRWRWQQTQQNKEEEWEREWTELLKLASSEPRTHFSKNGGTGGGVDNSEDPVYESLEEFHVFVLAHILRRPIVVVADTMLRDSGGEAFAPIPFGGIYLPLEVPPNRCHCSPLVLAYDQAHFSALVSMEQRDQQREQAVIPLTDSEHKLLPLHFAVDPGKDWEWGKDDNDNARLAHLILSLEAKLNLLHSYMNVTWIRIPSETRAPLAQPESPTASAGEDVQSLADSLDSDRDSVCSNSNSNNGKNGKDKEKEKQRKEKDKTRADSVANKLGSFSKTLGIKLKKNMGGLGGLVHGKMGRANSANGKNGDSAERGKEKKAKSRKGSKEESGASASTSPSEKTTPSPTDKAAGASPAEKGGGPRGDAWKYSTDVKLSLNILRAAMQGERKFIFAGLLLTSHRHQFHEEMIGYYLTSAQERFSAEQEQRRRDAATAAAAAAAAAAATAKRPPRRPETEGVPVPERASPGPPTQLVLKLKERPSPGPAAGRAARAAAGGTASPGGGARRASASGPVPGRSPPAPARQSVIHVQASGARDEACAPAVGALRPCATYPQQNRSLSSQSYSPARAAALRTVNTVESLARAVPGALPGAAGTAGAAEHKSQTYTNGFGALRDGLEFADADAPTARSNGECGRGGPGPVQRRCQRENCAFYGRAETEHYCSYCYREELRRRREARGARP
How it was run: as §1

UniProt Q9P2H5 = target: T3, UniProt Q9P2H5
T3 sequence (whole entry): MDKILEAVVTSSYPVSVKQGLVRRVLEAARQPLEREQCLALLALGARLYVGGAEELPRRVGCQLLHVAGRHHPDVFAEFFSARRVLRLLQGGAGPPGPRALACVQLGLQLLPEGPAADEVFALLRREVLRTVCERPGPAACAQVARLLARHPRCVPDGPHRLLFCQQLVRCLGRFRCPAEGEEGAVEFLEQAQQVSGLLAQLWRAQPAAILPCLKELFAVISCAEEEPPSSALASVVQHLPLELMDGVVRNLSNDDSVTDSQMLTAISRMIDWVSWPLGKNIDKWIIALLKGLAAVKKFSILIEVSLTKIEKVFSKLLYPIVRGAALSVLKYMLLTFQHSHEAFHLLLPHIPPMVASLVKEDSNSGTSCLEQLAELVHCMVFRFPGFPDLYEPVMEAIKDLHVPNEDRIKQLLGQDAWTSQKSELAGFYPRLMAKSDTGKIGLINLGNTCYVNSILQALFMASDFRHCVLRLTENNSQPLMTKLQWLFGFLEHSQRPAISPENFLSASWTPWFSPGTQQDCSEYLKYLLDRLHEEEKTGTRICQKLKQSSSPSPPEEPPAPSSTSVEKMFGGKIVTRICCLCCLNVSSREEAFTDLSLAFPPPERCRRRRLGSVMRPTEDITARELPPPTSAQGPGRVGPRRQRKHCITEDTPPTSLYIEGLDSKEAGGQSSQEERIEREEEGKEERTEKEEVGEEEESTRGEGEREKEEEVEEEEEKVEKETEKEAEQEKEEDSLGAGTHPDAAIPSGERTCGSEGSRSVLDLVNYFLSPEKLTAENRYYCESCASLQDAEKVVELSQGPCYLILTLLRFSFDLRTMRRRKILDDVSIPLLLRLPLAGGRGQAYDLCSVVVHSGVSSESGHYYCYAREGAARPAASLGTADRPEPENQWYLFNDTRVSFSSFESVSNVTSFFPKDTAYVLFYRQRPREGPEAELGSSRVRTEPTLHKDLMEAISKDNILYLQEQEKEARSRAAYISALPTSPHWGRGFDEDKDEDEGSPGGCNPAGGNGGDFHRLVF
How it was run: as §1

UniProt Q9UGI0 = target: T4, UniProt Q9UGI0
T4 sequence (whole entry): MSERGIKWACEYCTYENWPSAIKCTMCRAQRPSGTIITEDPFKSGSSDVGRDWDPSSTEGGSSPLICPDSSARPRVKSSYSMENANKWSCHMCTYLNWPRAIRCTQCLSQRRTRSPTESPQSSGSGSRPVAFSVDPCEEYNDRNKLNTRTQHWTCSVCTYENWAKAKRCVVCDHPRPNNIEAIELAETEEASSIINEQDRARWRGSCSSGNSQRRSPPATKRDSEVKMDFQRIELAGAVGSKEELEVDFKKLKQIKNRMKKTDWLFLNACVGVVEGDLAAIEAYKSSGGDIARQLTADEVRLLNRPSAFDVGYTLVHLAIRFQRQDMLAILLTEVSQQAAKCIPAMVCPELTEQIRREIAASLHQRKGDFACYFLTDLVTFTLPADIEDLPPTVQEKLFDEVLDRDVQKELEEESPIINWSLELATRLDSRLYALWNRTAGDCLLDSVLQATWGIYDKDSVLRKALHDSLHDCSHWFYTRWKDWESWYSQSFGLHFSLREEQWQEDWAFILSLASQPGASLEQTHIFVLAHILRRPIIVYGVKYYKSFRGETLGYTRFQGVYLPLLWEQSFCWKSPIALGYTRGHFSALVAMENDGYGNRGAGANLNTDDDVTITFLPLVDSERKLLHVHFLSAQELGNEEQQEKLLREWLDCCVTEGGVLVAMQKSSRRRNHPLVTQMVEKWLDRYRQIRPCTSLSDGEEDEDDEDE
How it was run: as §1

YOD1 = target: T5, YOD1 (UniProt Q5VVQ6)
T5 sequence (whole entry): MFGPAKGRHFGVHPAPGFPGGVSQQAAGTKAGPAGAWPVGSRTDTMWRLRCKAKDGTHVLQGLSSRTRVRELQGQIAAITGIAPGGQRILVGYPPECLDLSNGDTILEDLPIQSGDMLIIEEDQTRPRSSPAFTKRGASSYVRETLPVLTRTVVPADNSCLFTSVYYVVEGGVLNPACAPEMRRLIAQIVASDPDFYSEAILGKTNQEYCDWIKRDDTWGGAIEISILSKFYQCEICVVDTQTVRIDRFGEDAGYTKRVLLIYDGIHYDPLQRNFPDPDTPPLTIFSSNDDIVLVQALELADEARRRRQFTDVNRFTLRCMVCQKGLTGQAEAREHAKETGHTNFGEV
How it was run: as §1

Measured: log2 ratio of Biotin-Ahx-Ub-VS probe labelling

O=C(CCl)N1CCc2sccc2C1
inactive: USP9X -0.286 | UniProt O00487 0.0182 | UniProt O00507 -0.0149 | UniProt P51784 -0.207 | UniProt Q5T2D3 -0.075 | UniProt Q9P2H5 -0.371 | YOD1 -0.00804
active: UniProt Q8TE49 -1.18 | UniProt Q9UGI0 -1.9
